A number with no mark means an inactive call. Inconclusive results are not listed. Where a call stands in place of a potency, no number is given. Active and inactive are the calls of the source. Unless noted, calls follow the shape of the dose curve; as a rule, active = well fitted curve in the direction sought with a large enough effect; inconclusive = small, poorly fitted or top-dose-only effect, or another doubt; inactive = no such curve, though single readings can be large; an effect the other way counts as inactive or inconclusive.
Legend:
[1] = qHTS assay for measurement of the activity of small molecule inhibitors on Zika virus induced Caspase-3 activity in human iPSC derived neural progenitor cells (hNPCs) (AID 1224857); also: nearly all actives have a fitted effect of over 65% in size
Outline: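 Zika virus (2 FFU/cell) infection of human iPSC-derived NPCs, 6 h, following 1 h compound preincubation. Read-out: Caspase-Glo 3/7 luminescence.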

[2] = qHTS assay for measurement of the activity of small molecule inhibitors on Zika virus induced Caspase-3 activity in human astrocytoma cells (AID 1224859)
Outline: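 Caspase activation in ZIKV-infected SNB-19 cells (2 FFU/cell, 6 h) measured by Caspase-Glo 3/7 luminescence after 30 min RT; compound pre-incubated 1 h; normalised to uninfected and infected controls.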

[3] = target: Atrial natriuretic peptide receptor 1 (Homo sapiens) (UniProt P16066); test: Natriuretic polypeptide receptor (hNpr1) antagonism - Pilot screen (AID 1347049; calls by dose curve;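 also: agonist-evoked cGMP luminescence read 20 min after hNppA addition; series mostly up to about 58 µM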)
Sequence of Atrial natriuretic peptide receptor 1 (Homo sapiens) (P16066 whole entry, looked up): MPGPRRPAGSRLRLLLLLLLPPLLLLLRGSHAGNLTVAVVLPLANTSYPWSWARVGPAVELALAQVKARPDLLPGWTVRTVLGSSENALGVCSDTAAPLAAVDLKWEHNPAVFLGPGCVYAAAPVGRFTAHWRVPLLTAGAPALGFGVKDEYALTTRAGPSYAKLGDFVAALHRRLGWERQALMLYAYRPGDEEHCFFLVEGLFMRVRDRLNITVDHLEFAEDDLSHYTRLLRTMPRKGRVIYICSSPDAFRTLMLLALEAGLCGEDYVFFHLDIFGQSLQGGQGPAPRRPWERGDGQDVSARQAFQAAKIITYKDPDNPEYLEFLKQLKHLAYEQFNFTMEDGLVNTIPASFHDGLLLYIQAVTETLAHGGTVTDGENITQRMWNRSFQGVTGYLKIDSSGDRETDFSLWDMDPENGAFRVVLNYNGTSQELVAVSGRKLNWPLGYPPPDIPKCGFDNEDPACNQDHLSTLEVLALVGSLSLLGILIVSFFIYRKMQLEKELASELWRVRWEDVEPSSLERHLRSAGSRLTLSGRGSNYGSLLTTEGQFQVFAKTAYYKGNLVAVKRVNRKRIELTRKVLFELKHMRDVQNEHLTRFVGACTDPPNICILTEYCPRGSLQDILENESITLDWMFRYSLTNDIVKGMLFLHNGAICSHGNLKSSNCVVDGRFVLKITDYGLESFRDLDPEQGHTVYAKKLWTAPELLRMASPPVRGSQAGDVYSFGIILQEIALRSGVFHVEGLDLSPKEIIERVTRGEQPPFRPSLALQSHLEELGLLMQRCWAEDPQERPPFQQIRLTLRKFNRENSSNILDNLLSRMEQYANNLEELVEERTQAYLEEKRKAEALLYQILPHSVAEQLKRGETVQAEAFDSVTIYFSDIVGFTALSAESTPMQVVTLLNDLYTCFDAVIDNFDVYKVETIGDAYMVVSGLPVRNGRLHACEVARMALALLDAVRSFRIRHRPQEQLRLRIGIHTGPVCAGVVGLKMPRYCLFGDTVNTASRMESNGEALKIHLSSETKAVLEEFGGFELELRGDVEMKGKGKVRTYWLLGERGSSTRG
Outline: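 HEK293 cells co-expressing hNpr1 and the GloSensor pGS-40F cGMP luciferase sensor were preloaded with 2% GloSensor reagent for 2 h. Compounds were added for 30 min at room temperature, then cells were stimulated with 0.1 nM hNppA for 20 min before luminescence readout.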

[4] = target: Atrial natriuretic peptide receptor 2 (Homo sapiens) (UniProt P20594); test: Natriuretic polypeptide receptor (hNpr2) antagonism - Pilot subtype selectivity assay (AID 1347050; calls by dose curve; also: potency is read from the fitted curve at half-maximal effect)
Sequence of Atrial natriuretic peptide receptor 2 (Homo sapiens) (P20594 whole entry, looked up): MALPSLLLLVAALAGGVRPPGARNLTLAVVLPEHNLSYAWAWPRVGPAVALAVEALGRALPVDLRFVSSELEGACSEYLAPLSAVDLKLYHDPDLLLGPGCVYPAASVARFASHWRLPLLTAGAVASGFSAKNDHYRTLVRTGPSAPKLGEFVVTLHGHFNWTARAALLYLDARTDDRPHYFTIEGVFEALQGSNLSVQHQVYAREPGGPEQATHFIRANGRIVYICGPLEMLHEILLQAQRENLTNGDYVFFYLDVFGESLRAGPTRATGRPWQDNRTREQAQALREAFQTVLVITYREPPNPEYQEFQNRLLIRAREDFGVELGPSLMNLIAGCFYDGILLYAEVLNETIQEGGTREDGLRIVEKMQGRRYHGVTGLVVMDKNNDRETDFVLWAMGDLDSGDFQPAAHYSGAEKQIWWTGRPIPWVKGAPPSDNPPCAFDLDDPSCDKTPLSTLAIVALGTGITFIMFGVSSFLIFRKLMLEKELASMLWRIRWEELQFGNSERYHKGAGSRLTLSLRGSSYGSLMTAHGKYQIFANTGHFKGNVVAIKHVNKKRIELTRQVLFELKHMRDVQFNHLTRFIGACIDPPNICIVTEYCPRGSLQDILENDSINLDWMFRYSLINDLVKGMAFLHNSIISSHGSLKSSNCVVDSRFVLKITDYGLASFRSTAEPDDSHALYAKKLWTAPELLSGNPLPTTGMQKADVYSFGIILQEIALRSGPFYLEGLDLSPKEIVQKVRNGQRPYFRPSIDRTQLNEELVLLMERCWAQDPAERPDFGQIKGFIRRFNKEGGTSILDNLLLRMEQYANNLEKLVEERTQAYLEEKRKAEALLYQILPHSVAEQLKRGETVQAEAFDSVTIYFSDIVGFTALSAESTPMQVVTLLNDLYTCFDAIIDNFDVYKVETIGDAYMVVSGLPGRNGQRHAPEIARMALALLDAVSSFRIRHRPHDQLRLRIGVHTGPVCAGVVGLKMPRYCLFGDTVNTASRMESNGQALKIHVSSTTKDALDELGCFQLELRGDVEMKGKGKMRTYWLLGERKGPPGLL
Outline: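 cGMP-sensor HEK293/hNpr2 cells; 2% GloSensor reagent 2 h RT; compounds 30 min; baseline luminescence read; 1 nM hNppC agonist 20 min RT; final luminescence read by CCD camera. Antagonism = reduced post-agonist signal.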

[5] = NS1 protein of Zika virus - qHTS assay to identify small molecule inhibitors in human HEK 293 cells (AID 1347053); also: series mostly up to about 46 µM; nearly all actives have a fitted effect of over 55% in size
Outline: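 HEK 293; 20 h pre-culture, 37 C/5% CO2; cpd 1 h pre-infection; ZIKV MR766, MOI = 0.5, 24 h, 37 C; TR-FRET NS1 readout (two anti-NS1 Abs); norm. to no-virus vs infected.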

[6] = target: T1, Tyrosine-protein phosphatase non-receptor type substrate 1 (Homo sapiens) + Leukocyte surface antigen CD47 (Homo sapiens) (UniProt P78324+Q08722); test: CD47-SIRPalpha protein protein interaction - LANCE assay qHTS validation (AID 1347057; active = well fitted curve in the direction sought with a large enough effect in the signal ratio, with a control signal flat, not every such curve was filed as active; the % refers to the signal ratio; also: series mostly up to about 38 µM)
T1 sequence (P78324 whole entry, looked up): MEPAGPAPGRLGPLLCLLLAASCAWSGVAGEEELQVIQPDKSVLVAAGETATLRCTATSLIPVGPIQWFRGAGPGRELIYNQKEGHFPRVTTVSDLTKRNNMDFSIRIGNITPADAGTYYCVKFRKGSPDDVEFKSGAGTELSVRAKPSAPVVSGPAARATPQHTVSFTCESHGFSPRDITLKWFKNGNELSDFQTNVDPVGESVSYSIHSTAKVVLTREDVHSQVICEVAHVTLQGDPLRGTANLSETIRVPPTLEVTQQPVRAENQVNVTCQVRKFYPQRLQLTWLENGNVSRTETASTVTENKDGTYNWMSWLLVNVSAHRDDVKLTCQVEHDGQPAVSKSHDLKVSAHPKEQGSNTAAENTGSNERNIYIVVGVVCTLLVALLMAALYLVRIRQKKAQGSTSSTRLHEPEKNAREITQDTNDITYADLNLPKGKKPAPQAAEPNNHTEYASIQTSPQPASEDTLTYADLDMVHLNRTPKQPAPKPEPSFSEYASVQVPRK
T1 sequence (Q08722 whole entry, looked up): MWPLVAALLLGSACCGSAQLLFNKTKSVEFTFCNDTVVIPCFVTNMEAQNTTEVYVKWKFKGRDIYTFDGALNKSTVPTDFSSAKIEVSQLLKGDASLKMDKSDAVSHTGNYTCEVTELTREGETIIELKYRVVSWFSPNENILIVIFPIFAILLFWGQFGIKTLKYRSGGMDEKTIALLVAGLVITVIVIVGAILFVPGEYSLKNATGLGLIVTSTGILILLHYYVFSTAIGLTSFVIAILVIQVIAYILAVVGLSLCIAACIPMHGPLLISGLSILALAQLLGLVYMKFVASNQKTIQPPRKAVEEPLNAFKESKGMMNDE
Outline: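 First, His-tagged CD47 and Eu-labelled anti-His antibody met the compound for 30 min; next, site-specifically biotinylated SIRPalpha was added for 30 min; finally streptavidin-APC was added before reading the TR-FRET ratio.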

[7] = target: T1, Tyrosine-protein phosphatase non-receptor type substrate 1 (Homo sapiens) + Leukocyte surface antigen CD47 (Homo sapiens); test: CD47-SIRPalpha protein protein interaction - Alpha assay qHTS validation (AID 1347059);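 also: bead proximity luminescence from CD47 binding SIRPalpha after compound preincubation with SIRPalpha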
Outline: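 Soluble extracellular domains: Avi-tag biotinylated SIRPalpha (25 nM) preincubated 30 min RT with compound, then 6His-CD47 (12.5 nM) 30 min; Ni-NTA acceptor and streptavidin donor beads (10 ug/mL) 30 min, AlphaScreen read. PBS pH 7.4, 0.05% IGEPAL.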

[8] = target: Parathyroid hormone/parathyroid hormone-related peptide receptor (Homo sapiens) (UniProt Q03431); test: qHTS for PTHR1 Agonists: Optimization Screen against the NCGC LOPAC library (AID 1347079);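 also: GloSensor cAMP luminescence in HEK-293 GP2 cells expressing human PTHR1 with IBMX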
Sequence of Parathyroid hormone/parathyroid hormone-related peptide receptor (Homo sapiens) (Q03431 whole entry, looked up): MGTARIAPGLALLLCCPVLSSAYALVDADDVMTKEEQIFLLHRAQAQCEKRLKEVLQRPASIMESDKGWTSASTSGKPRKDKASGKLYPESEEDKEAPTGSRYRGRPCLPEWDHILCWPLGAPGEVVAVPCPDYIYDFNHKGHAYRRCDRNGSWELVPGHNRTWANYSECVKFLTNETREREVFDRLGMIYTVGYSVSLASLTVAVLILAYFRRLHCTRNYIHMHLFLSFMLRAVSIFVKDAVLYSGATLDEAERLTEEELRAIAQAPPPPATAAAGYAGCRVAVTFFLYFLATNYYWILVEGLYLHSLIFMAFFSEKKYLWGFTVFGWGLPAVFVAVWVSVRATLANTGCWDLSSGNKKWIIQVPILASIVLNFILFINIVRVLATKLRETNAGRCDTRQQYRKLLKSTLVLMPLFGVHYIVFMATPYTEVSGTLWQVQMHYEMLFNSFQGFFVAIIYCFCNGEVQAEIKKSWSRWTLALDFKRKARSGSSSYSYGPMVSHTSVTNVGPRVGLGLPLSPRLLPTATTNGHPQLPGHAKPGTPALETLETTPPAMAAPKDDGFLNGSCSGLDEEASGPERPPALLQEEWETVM
Outline: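 Agonist readout: GloSensor cAMP luminescence, read after 15 min at room temperature. HEK-293-derived GP2 line carries PTHR1; compounds tested as a titration for 1 hr at 37C in presence of IBMX. M-PTH (1-15) served as control.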

[9] = target: T1, Tyrosine-protein phosphatase non-receptor type substrate 1 (Homo sapiens) + Leukocyte surface antigen CD47 (Homo sapiens); test: CD47-SIRPalpha protein protein interaction - HTRF assay qHTS validation (AID 1347058; active = well fitted curve in the direction sought with a large enough effect in the signal ratio, not every such curve was filed as active; the % refers to the signal ratio; also: series mostly up to about 38 µM)
Outline: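 TR-FRET read (Ch1/Ch2 ratio) of soluble extracellular CD47 and Avi-biotinylated SIRPalpha domains in PBS pH 7.4 with 0.05% IGEPAL; 7-point compound titration. Sequential 30 min room-temperature steps; non-biotinylated SIRPalpha as control inhibitor.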

SMILES | Potency [1] | Potency [2] | Potency [3] | Potency [4] | Potency [5] | Potency [6] | Potency [7] | Potency [8] | outcome [9]
CN(C)c1nc(N)c(C(=O)N=C(N)N)nc1Cl | inactive | inactive | inactive | inactive | inactive | inactive | inactive | inactive | 
Oc1ccccc1O | inactive | inactive | inactive | inactive | inactive |  |  | inactive | 
CN1C2CC(OC(=O)[C@H](CO)c3ccccc3)CC1C1OC12 (some centres not stated) | inactive | inactive | inactive | inactive | inactive |  |  | inactive | 
Cc1cc(NC2CCCCC2)nc(-n2nc(C)cc2C)n1 | inactive | inactive | inactive | inactive | inactive | inactive | inactive | inactive | inactive
Clc1ccc(N2CCN(Cc3c[nH]c4ncccc34)CC2)cc1 | inactive | inactive | inactive | inactive | inactive | inactive | inactive | inactive | inactive
NCCCCCCCCCCN | inactive | inactive | inactive | inactive | inactive | inactive | inactive | inactive | inactive
O=S(=O)(c1cccc2c(I)cccc12)N1CCCNCC1 | inactive | inactive | inactive |  | inactive | inactive | inactive |  | 
CN1CCc2cc(NC(=O)Nc3cccnc3)ccc21 | inactive | inactive | inactive | inactive | inactive | inactive | inactive | inactive | inactive
CCCN(CC1CC1)c1nc(C)nc(Nc2c(Cl)cc(Cl)cc2Cl)c1Cl | inactive | inactive | inactive | inactive | inactive | inactive | inactive | inactive | inactive
COC(=O)c1c(C)[nH]c(C)c1C(=O)c1ccccc1Cc1ccccc1 | inactive | inactive |  | inactive | inactive | inactive | inactive | inactive | inactive
O=c1[nH]c2cc(C(F)(F)F)ccc2n1-c1cc(C(F)(F)F)ccc1O | inactive | inactive |  | inactive | inactive | inactive | inactive | inactive | inactive
OCC1O[C@H](O)C(Cl)C(O)C1O (some centres not stated) | inactive | inactive |  | inactive | inactive | inactive | inactive | inactive | 
N[C@@H](CC(=O)O)C(=O)O | inactive | inactive | inactive | inactive |  |  |  | inactive | 
C=C[C@H]1CN2CC[C@@H]1C[C@@H]2[C@@H](O)c1ccnc2ccc(OC)cc12 | inactive | inactive |  | inactive | inactive |  |  | inactive | 
COc1cc(SC)ccc1C(=O)N1CCC(Cc2ccccc2)CC1 | inactive | inactive |  | inactive |  | inactive | inactive | inactive | inactive
CN1CCc2ccccc2Cc2[nH]c3ccccc3c2CC1 | inactive | inactive | inactive | inactive |  | inactive | inactive | inactive | 
CC1(C)CCC=[N+]1[O-] | inactive | inactive | inactive | inactive | inactive | inactive | inactive | inactive | inactive
CSc1ccccc1N1CCN(CCCCCC(=O)NC2CCCc3ccccc32)CC1 (configuration not stated) | inactive | inactive | inactive | inactive |  |  |  | inactive | inactive
O=C(O)CCCC[C@@H]1CCSS1 | inactive | inactive | inactive | inactive |  |  |  | inactive | 
O=C(O)c1cc(=O)c2ccccc2[nH]1 | inactive | inactive | inactive | inactive |  | inactive | inactive | inactive | inactive
NC(=O)C(=O)O | inactive | inactive |  | inactive |  | inactive | inactive | inactive | inactive
Cn1ncc(S(=O)(=O)Cc2ccccc2)c(Br)c1=O | inactive | inactive | inactive | 11.7 µM (active) |  | inactive | inactive | inactive | 
O=C(Nc1ccccc1)c1cc([N+](=O)[O-])ccc1Cl | inactive | inactive |  | inactive | inactive | inactive | inactive | inactive | 

Reference: PubChem BioAssay (NCATS)
